Screens as filed in PubChem.
ALR inh: inhibitors of human sulfhydryl oxidase ALR; AID 485317; inhibition, % (concentration not given with the values); 290,000 tested, 3.8% active; purified ALR, DTT oxidation, H2O2 HRP-luminol luminescence;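 active means mean replicate inhibition above about 79%, with every replicate also reaching it, limit read from the data; inconclusive means only one of the two criteria met; inactive means mean below limit and not every replicate reaching it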
Target sequence (P55789 whole entry, looked up): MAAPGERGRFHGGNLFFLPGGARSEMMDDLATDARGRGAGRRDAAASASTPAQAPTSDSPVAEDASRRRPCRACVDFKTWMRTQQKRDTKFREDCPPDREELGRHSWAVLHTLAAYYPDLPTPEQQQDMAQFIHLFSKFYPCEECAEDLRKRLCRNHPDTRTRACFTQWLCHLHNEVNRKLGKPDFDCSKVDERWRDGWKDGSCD
Exocytosis inh: lytic granule exocytosis inhibition; 360,000 tested, 0.66% active; TALL-104 LAMP-1 surface exposure, flow cytometry; cells stimulated with thapsigargin and PMA; inhibition, % at 10 µM; AID 651702;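 active means inhibition above about 55%, limit read from the data; inconclusive means no clear call, values can overlap the other calls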
SMARCA2 activ: SMARCA2 function activation, primary screen; activation, % at 9.1 µM; 370,000 tested, 1% active; MG213 cells, MMTV-luciferase reporter, dexamethasone, overnight; in the data active means activation above about 7.8%;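 further: 0% = vehicle wells and 100% = reference activator wells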
JMJD2C inh: inhibitors of human GASC-1 (JMJD2C) demethylase. Q9H3R0. GST-JMJD2C(1-420) H3K9me3 demethylation, DELFIA europium. inhibition, % at 2.35 µM. 330,000 tested, 0.069% active. AID 2099;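 active means more than half of a compound's replicate wells show inhibition beyond 50%, single wells judged on their own value; inconclusive means some, but no more than half, of replicates pass 50% inhibition; inactive means no replicate passes 50% inhibition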;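 further: signal counts dimethyl H3K9 product captured on neutravidin plate; 0% = median of DMSO wells and 100% = 0.3 times that DMSO median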
Target sequence (Q9H3R0 1-420 limits assumed): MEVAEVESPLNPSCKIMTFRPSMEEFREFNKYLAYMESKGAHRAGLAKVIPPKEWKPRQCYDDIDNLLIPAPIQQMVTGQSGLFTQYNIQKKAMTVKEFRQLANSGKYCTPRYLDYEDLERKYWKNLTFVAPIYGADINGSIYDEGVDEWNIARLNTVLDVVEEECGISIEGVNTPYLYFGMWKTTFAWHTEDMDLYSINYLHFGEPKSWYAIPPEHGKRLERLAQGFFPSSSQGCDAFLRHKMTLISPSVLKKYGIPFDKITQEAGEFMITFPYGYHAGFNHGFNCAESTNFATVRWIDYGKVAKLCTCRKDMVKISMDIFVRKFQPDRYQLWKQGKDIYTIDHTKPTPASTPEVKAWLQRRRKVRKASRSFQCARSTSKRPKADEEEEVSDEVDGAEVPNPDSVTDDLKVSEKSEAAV
PfM18AAP inh-1: blocks P. falciparum M18 aspartyl aminopeptidase; recombinant PfM18AAP, H-Glu-NHMec fluorogenic cleavage; inhibition, % at 7.35 µM; 290,000 tested, 1.2% active; AID 1822;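 active means inhibition above the campaign mean inhibition over all tested compounds plus 3 SD, cut at about 28% in these data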;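 further: 0% = plate median of test compound wells and 100% = 2 mM ZnCl2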
MIN6 prolif: induces beta-cell replication in MIN6 cells; proliferation, % at 10 µM; MIN6 cells proliferation, ATPlite luminescence, 48 h; cells starved in 0.2% serum; 100% = growth in 10% serum; 330,000 tested, 0.29% active;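 active means compounds whose signal lies at least 3.5 SD above the mean of all wells on their plate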;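 further: 0% = DMSO-treated cells in low-serum medium and 100% = 10% serum control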
PfM18AAP inh-2: confirmation of Plasmodium falciparum M18 aspartyl aminopeptidase inhibitors; AID 2170; shares compounds with PfM18AAP inh-1; 2,400 tested, 28% active; inhibition, % at 7.35 µM; recombinant PfM18AAP, H-Glu-NHMec fluorogenic cleavage;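 active means mean inhibition over replicate wells above the hit cutoff set for the earlier primary screen, cut at about 29% in these data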;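 further: 0% = median of test compound wells and 100% = 2 mM ZnCl2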
CTSL1 counter: Cathepsin L (human) inhibition, confirmation | shares compounds with PfM18AAP inh-1 | purified cathepsin L1, Z-Leu-Arg-MCA fluorescence | inhibition, % at 5.96 µM | 2,400 tested, under 10 active | AID 2178;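 active means average inhibition across replicates above the hit cutoff set in the earlier primary screen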;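 further: 0% = median of test compound wells and 100% = Z-Phe-Ala-diazomethylketone 1 µM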
An asterisk follows results filed as active; u = inconclusive; x = no result shown. In the library only some 5.4% were active in any assay of this set; here they are far more common.

SMILES	ALR inh	Exocytosis inh	SMARCA2 activ	JMJD2C inh	PfM18AAP inh-1	MIN6 prolif	PfM18AAP inh-2	CTSL1 counter
OC[C@H]1O[C@@H](c2nc3ccc(-c4nc(-c5cccs5)no4)cc3[nH]2)C[C@@H]1O	x	2	4	x	x	x	x	x
O=C(/C=C/c1ccccc1)c1cc(Br)ccc(=O)c1O	48	4	-8	-3	54*	-6	-29	-1
CN(C)c1cccc(C(=O)n2cc(C(=O)c3cc(F)ccc3O)cn2)c1	-12	-1	7.8*	15	53*	1	-5	4
COc1ccc(NC(=O)NNC(=O)CCc2ccc(O)c(O)c2)cc1OC	99*	-1	0	-13	82*	-3	61*	-2
CCOc1cc(/C=C/c2cc(C(=O)O)c3ccccc3n2)ccc1OC	1	5	-2	2	-4	-2	x	x
CCCn1c(N/N=C(C)\C=C\c2ccccc2)nc2c1c(=O)[nH]c(=O)n2C	0	x	x	-19	44*	-2	-20	3
CCCCc1c(-c2ccccc2OC)ncn1Cc1cccc(F)c1	x	x	-5	x	x	x	x	x
O=C(Cc1ncn[nH]1)NCCc1ccccc1	-7	-2	-1	-6	32*	0	40*	2
C[N+]1=C(N)NC2=C3CCCCC3n3c(=O)n(-c4ccccc4)c(=O)n3C2C1 (configuration not stated)	x	x	-4	x	x	x	x	x
O=C(Nc1ccc(NC(=O)c2cccs2)cc1)c1ccc(Br)o1	0	-6	2	9	3	-2	x	x
Cc1c(C(=O)Nn2cnnc2)oc2ccccc12	1	-1	2	-1	81*	1	76*	-3
C/C(=N\Nc1ccc2nncn2n1)c1ccc(Br)s1	x	3	-1	-35	50*	1	-29	3
NC(=O)/C(=C/c1ccco1)C(N)=S	3	-8	7	u	42*	-2	-15	-1
COc1cccc2sc(NNC(=O)C3=COCCO3)nc12	16	-1	-1	0	43*	-3	26	-1
O=C(Nc1ccc2c(c1)OCO2)N1CCC(c2nc3ccc(Cl)cc3[nH]2)CC1	x	x	-2	x	x	x	x	x
Cc1cc(C)c2ccc(Cl)cc2n1	-4	-3	-1	1	-2	-5	x	x
CC(NC(=O)c1ccc(CS(C)(=O)=O)cc1)C1CC2CCC1C2 (configuration not stated)	-1	-14	-2	-3	-5	1	x	x
COC(=O)[C@]12C[C@H](CC(=O)N3CCC(c4ccccc4)CC3)C(=O)N(Cc3ccccc3)C1=C[C@H](C(C)C)O[C@@H]2C1CC1	x	x	-7	x	x	x	x	x
Cc1sc(NC(=O)C2CCCCC2C(=O)O)c(C(N)=O)c1C (configuration not stated)	0	2	1	0	36*	-2	-56	-1
COc1ccc(NC(=O)CSc2nc(C)cc(=O)[nH]2)cc1OC	x	x	-5	x	x	x	x	x
Cc1cc(C)nc(N/N=C/C2=C(N3CCOCC3)C(=C/c3ccccc3)/CC2)n1	27	-3	0	6	36*	-5	-43	7
COc1ccc(OC)c(/C=C2\NC(=O)NC2=O)c1	0	0	-2	-15	7	-4	x	x
Cc1cc(C)cc(-n2c(SC(C)C(=O)NCc3ccc4c(c3)OCO4)nc3ccccc3c2=O)c1 (configuration not stated)	-14	-4	-5	-35	-18	-4	x	x
N#Cc1c(-c2cccnc2)c2c([nH]c1=S)CCCC2	0	20	1	4	33*	-3	51*	-7
OCC(O)/C=N/Nc1nc2ccccc2s1 (configuration not stated)	x	-3	-2	-35	33*	1	3	-2
SMILES	ALR inh	Exocytosis inh	SMARCA2 activ	JMJD2C inh	PfM18AAP inh-1	MIN6 prolif	PfM18AAP inh-2	CTSL1 counter
CCOC(=O)[C@]12CCCC=C1N(Cc1ccc(OC)cc1)C(=O)[C@@H]2CC(=O)N1CCSCC1	x	x	-1	x	x	x	x	x
O=C(NN1C(=O)CSC1=S)C(=O)NN1C(=O)CSC1=S	42	-1	4	0	41*	-2	52*	-2
COc1ccc(OC)c(S(=O)(=O)Nc2ccc(C(=O)Nc3cc(C)on3)cc2)c1	x	x	-3	x	x	x	x	x
CC(NCc1ccco1)C(=O)N1CCCC1 (configuration not stated)	x	x	-6	x	x	x	x	x
O=C(NCC(c1cccnc1)N1CCN(c2ccc(F)cc2)CC1)OCc1ccccc1 (configuration not stated)	64	8	-2	-4	-8	2	x	x
CN(C)S(=O)(=O)c1cccc(C(=O)C2=C3SC=C(c4ccccc4)N3CC2)c1	-3	-2	-3	-4	34*	-2	-13	-4
CCCn1nnnc1NC(=O)c1cc(Br)ccc1OC	-8	18	1	4	3	0	x	x
COc1cc(NC(=O)c2ccccc2)c(C)cc1NC(=O)CSc1nnc(COc2ccccc2)n1Cc1ccco1	x	x	-2	x	x	x	x	x
Cc1ccccc1CN1CCN(C(=O)[C@H]2O[C@@H](n3cnc(C(N)=O)n3)[C@H](O)[C@@H]2O)CC1	x	x	-4	x	x	x	x	x
CN(C)CCn1c2c(c(SCC(=O)Nc3cccc4ccccc34)nc1=O)CCCC2	20	13	-1	8	x	3	x	x
COC(=O)C1=C(C(=O)c2ccccc2)C(c2cccs2)n2nnnc2N1 (configuration not stated)	7	-5	0	-7	55*	-2	-29	-3
COc1ccc2c(c1)CN1CN(C3CCCC3)S(=O)(=O)CC21 (configuration not stated)	x	x	-5	x	x	x	x	x
Nc1ncn(C(=O)c2ccco2)n1	6	4	-2	-4	45*	-2	51*	1
Cc1ccccc1/C=N/N=C1/NC(=O)CCS1	4	0	-7	-1	65*	2	-36	-1
CC1CCc2c(sc(NC(=O)CCC(=O)O)c2C(=O)NC2CC2)C1 (configuration not stated)	-22	20	-2	7	41*	-2	-1	-5
Cc1cc(C)c2nc(SCC#N)cc(C)c2c1	-11	-6	-1	-6	5	2	x	x
C/C(C=NNC(=O)c1cc(-c2ccc(Cl)cc2)n[nH]1)=C\c1ccccc1	x	x	2	x	x	x	x	x
CCCCCCCCNS(=O)(=O)CC1NCc2ccccc21 (configuration not stated)	x	x	-2	x	x	x	x	x
C=CCn1c(Cc2cccs2)nnc1SCC(=O)Nc1ccc(OCc2ccccc2)cc1	x	x	-4	x	x	x	x	x
Cc1ccc(S(=O)(=O)n2cccc2/C=C/[N+](=O)[O-])cc1	x	35	-1	x	x	x	x	x
CCOc1ccccc1/C=c1\sc2ncnn2c1=O	39	-3	-2	-11	51*	-1	29*	-1
COC(=O)[C@]12C[C@H](CC(=O)NCc3ccc(OC)c(OC)c3)C(=O)N(Cc3ccco3)C1=C[C@H](C1CCCC1)O[C@@H]2C	x	x	-2	x	x	x	x	x
O=Cc1ccc(O)c(O)c1	99*	-3	-2	-8	48*	-4	31*	-1
